{"source": "the supplement of paper PMC10849652", "note": "Targets with a hit are over-represented here; the source holds about 8,800 in all. About 0.5% of all pairs of compound and target were hits."}
{"compound": "CC1=C2C(=CC=C1)N=C(N(C2=O)C3=CC=CC=C3C)CN4C=NC5=C(N=CN=C54)N", "assay": "log2 fold change, soluble protein after heating vs DMSO (PISA); higher = thermal stabilisation; K562 lysate, 10 uM; active = over 0.2 and 3.5 SD of the protein, either way, in both replicates (recomputed)", "outline": "(§1)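 Soluble protein was defined as the supernatant remaining after 21,000xg for 90 min, following pooling of heated aliquots and adjustment to 0.5% NP-40 at 4°C. Before that, crude K562 extract at 1 mg/mL protein in PBS pH 7.4 with 1 mM MgCl2 was treated with 10 μM compound for 30 min and heated for 3 min across 48°C-58°C. Quantification used TMTpro 16plex LC-MS/MS with channel sums equalised, and values are log-two fold changes in thermal stability relative to solvent controls from duplicates.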"}
{"target": "UCP2 (UniProt P55851)", "log2 fold change": "-0.003 (inactive)"}
{"target": "TMEM177 (UniProt Q53S58)", "log2 fold change": "0.015 (inactive)"}
{"target": "TFPI isoform 2 (UniProt P10646)", "sequence (P10646 whole entry, looked up)": "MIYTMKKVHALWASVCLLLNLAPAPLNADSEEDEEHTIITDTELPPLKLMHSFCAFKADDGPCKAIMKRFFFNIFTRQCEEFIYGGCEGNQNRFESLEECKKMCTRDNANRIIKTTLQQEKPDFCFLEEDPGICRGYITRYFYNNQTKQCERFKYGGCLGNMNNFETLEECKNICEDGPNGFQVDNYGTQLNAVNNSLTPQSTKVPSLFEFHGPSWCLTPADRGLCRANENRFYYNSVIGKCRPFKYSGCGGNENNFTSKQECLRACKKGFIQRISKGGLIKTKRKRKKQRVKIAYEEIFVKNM", "log2 fold change": "0.048 (inactive)"}
{"target": "TNKS (UniProt O95271)", "sequence (O95271 whole entry, looked up)": "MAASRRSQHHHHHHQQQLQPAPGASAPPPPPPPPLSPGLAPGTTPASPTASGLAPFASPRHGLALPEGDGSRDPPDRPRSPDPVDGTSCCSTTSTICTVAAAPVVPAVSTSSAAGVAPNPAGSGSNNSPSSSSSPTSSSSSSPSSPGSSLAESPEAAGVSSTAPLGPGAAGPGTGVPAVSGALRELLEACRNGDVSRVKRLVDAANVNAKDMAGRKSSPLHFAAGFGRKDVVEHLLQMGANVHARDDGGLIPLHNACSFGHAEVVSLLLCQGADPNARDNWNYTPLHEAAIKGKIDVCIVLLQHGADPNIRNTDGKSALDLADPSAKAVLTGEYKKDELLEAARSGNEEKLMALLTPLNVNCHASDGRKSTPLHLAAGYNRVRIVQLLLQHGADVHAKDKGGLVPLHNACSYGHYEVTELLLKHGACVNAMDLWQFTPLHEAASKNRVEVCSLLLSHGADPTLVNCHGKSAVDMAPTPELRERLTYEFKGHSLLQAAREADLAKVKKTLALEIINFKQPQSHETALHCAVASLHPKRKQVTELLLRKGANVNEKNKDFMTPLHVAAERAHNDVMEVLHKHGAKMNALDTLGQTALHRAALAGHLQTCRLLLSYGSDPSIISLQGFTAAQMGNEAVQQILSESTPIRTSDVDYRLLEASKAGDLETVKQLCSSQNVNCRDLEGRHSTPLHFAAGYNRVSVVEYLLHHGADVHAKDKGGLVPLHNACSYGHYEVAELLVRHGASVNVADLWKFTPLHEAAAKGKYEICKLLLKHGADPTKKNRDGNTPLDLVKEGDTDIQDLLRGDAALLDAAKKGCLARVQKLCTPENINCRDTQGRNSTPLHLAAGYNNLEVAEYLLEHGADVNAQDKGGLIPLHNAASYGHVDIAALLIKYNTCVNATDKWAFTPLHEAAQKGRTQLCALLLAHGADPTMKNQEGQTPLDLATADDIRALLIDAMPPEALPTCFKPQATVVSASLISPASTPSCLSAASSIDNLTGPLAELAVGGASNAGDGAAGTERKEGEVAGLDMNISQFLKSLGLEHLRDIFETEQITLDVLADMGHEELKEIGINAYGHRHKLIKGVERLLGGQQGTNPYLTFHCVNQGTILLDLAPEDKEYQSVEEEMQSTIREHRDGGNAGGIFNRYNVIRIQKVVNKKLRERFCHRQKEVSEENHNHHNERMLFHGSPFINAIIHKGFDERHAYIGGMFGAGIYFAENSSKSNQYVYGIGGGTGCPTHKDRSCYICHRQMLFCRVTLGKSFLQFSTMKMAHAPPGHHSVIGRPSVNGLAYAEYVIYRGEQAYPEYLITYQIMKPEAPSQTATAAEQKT", "log2 fold change": "0.023 (inactive)"}
{"target": "TSPAN3 (UniProt O60637)", "sequence (O60637 whole entry, looked up)": "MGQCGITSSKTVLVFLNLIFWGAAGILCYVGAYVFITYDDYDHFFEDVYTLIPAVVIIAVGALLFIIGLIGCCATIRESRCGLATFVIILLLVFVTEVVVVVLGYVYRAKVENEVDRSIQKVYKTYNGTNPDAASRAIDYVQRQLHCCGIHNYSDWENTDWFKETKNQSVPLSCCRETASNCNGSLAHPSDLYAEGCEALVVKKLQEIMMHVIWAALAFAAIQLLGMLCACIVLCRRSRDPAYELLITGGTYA", "log2 fold change": "0.174 (inactive)"}
{"target": "UBN1 (UniProt Q9NPG3)", "sequence (Q9NPG3 whole entry, looked up)": "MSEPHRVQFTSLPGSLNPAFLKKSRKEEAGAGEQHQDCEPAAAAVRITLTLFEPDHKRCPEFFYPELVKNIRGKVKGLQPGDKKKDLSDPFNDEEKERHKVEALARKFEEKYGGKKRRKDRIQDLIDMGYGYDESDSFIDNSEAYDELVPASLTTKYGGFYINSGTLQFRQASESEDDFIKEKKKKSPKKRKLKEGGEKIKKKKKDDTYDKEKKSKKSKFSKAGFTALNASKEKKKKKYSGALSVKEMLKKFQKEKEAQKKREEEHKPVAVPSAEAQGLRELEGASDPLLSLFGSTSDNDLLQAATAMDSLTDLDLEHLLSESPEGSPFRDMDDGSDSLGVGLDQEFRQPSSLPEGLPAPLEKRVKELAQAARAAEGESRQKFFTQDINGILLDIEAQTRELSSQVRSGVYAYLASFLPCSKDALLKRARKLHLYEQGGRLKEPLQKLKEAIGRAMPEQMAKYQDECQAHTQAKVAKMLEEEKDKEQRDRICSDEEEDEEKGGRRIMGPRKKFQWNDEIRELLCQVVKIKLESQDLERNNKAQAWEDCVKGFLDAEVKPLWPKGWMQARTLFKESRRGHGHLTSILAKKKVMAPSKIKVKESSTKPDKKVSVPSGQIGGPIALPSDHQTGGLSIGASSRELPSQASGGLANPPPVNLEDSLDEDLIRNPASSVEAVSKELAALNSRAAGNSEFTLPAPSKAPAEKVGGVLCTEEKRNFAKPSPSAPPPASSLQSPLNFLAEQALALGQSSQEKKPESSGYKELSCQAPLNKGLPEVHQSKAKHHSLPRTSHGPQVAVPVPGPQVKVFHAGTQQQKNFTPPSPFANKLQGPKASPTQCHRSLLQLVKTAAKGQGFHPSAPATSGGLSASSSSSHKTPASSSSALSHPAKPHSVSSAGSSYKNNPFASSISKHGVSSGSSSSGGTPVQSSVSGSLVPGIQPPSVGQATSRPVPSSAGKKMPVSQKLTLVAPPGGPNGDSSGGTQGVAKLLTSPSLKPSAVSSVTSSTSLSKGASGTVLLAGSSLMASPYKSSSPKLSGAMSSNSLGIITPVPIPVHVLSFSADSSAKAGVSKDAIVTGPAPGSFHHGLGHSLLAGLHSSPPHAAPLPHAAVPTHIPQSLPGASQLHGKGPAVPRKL", "log2 fold change": "0.03 (inactive)"}
{"target": "TMC1 (UniProt Q8TDI8)", "log2 fold change": "0.038 (inactive)"}
{"target": "TUBB6 (UniProt K7ES63)", "log2 fold change": "-0.028 (inactive)"}
{"target": "TPM3 isoform 3 (UniProt P06753)", "sequence (P06753 whole entry, looked up)": "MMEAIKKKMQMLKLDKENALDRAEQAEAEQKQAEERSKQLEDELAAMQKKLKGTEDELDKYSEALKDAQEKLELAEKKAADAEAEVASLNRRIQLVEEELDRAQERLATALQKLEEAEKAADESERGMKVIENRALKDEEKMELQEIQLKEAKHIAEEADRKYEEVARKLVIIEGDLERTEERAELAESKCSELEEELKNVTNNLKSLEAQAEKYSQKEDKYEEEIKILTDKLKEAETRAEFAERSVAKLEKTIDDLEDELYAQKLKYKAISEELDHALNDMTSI", "log2 fold change": "-0.048 (inactive)"}
{"target": "TRIM3 (UniProt O75382)", "log2 fold change": "0.197 (inactive)"}
{"target": "TEC (UniProt P42680)", "log2 fold change": "0.114 (inactive)"}
{"target": "TFPI (UniProt P10646)", "log2 fold change": "-0.16 (inactive)"}
{"target": "TMEM161B (UniProt Q8NDZ6)", "log2 fold change": "-0.076 (inactive)"}
{"target": "UBIAD1 (UniProt Q9Y5Z9)", "sequence (Q9Y5Z9 whole entry, looked up)": "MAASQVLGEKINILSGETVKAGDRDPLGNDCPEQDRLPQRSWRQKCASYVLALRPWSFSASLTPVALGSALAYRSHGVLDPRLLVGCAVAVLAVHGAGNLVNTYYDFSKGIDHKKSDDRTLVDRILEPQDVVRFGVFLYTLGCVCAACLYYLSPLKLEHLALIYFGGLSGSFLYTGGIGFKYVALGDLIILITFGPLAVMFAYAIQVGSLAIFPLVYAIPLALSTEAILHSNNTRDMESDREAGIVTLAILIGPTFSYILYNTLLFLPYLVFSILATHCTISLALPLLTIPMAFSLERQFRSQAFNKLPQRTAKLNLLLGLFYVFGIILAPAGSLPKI", "log2 fold change": "-0.025 (inactive)"}
{"target": "UBAP2L (UniProt F8W726)", "log2 fold change": "-0.018 (inactive)"}
{"target": "TRAF7 (UniProt Q6Q0C0)", "sequence (Q6Q0C0 whole entry, looked up)": "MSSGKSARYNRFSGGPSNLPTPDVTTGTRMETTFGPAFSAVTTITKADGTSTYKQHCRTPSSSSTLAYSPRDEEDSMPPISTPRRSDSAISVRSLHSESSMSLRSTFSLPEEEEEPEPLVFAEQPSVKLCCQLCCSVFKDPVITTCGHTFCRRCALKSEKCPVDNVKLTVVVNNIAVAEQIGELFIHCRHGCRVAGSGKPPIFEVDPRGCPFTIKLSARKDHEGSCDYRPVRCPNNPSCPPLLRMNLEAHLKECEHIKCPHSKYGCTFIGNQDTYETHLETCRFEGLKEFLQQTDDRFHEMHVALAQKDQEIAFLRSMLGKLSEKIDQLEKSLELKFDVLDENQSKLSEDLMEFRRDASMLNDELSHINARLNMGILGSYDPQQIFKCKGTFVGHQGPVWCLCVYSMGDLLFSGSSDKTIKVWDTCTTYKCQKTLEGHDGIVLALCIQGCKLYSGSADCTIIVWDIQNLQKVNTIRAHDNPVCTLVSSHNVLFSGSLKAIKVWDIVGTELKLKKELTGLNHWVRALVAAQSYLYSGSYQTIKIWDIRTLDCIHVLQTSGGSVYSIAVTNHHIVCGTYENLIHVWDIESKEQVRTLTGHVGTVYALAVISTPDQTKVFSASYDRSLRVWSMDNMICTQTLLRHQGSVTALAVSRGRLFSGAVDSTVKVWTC", "log2 fold change": "0.007 (inactive)"}
{"target": "UBR4 isoform 4 (UniProt Q5T4S7)", "log2 fold change": "-0.023 (inactive)"}
{"target": "TCF3 (UniProt X6REB3)", "log2 fold change": "-0.031 (inactive)"}
{"compound": "Cc1sc2c(c1C)C(c1ccc(Cl)cc1)=N[C@@H](CC(=O)OC(C)(C)C)c1nnc(C)n1-2", "assay": "log2 fold change, soluble protein after heating vs DMSO (PISA); higher = thermal stabilisation; K562 lysate, 10 uM; active = over 0.2 and 3.5 SD of the protein, either way, in both replicates (recomputed)", "outline": "as §1"}
{"target": "TASP1 (UniProt Q9H6P5)", "log2 fold change": "0.059 (inactive)"}
{"target": "TGFBR1 isoform 2 (UniProt P36897)", "log2 fold change": "-0.004 (inactive)"}
{"target": "TNIK isoform 5 (UniProt Q9UKE5)", "log2 fold change": "-0.089 (inactive)"}
{"target": "TNKS (UniProt O95271)", "log2 fold change": "0.039 (inactive)"}
{"target": "TSPAN3 (UniProt O60637)", "log2 fold change": "0.006 (inactive)"}
{"target": "UBN1 (UniProt Q9NPG3)", "log2 fold change": "-0.164 (inactive)"}
{"target": "TEDC1 (UniProt Q86SX3)", "sequence (Q86SX3 whole entry, looked up)": "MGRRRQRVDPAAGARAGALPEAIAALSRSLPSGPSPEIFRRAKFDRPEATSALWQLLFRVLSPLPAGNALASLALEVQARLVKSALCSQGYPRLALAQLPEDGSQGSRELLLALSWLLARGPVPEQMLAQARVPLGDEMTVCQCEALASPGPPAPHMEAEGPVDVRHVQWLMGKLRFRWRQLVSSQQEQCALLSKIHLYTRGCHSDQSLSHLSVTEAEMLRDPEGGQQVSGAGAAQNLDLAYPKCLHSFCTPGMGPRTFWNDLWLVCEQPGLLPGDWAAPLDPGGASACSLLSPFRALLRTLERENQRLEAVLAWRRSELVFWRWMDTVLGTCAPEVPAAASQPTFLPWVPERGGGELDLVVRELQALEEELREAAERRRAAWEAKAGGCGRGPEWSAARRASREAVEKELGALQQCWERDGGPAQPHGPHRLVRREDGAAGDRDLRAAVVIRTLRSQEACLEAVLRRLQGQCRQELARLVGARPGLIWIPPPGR", "log2 fold change": "0.058 (inactive)"}
{"target": "TNFAIP3 (UniProt P21580)", "log2 fold change": "0.033 (inactive)"}
{"target": "TCF20 (UniProt Q9UGU0)", "log2 fold change": "-0.263 (inactive)"}
{"target": "TLE3 isoform 5 (UniProt Q04726)", "log2 fold change": "-0.069 (inactive)"}
{"target": "U2AF1L5 (UniProt P0DN76)", "log2 fold change": "0.002 (inactive)"}
{"target": "TPM3 isoform 3 (UniProt P06753)", "log2 fold change": "-0.041 (inactive)"}
{"target": "TRPM4 (UniProt Q8TD43)", "log2 fold change": "-0.042 (inactive)"}
{"target": "TFPT (UniProt P0C1Z6)", "log2 fold change": "-0.052 (inactive)"}
{"target": "TMEM154 (UniProt Q6P9G4)", "sequence (Q6P9G4 whole entry, looked up)": "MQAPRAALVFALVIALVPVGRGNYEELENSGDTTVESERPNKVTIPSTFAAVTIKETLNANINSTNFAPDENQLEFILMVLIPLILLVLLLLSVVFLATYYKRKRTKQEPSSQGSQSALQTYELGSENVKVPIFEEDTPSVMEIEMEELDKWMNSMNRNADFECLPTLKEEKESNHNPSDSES", "log2 fold change": "-0.073 (inactive)"}
{"target": "UBIAD1 (UniProt Q9Y5Z9)", "log2 fold change": "-0.048 (inactive)"}
{"target": "TLE3 (UniProt H0YL70)", "log2 fold change": "-0.343 (inactive)"}
{"target": "TRAF7 (UniProt Q6Q0C0)", "log2 fold change": "-0.005 (inactive)"}
{"target": "UBR4 isoform 4 (UniProt Q5T4S7)", "log2 fold change": "-0.284 (inactive)"}
{"target": "TCF4 (UniProt P15884)", "log2 fold change": "0.047 (inactive)"}
{"target": "TUBB4A (UniProt P04350)", "log2 fold change": "0.044 (inactive)"}
